Experimental data published in ChEMBL document CHEMBL1961873, “Compounds: GSK PKIS; Assays: Nanosyn kinase panel” (2012).

What was measured:
[1] = target: Dual specificity protein kinase CLK3 (Homo sapiens) (UniProt P49761); conditions: at 1 µM;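 note: each value is the mean inhibition of CLK3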
[2] = target: Dual specificity tyrosine-phosphorylation-regulated kinase 1A (Homo sapiens) (UniProt Q13627); conditions: at 0.1 µM
[3] = target: Dual specificity tyrosine-phosphorylation-regulated kinase 1A (Homo sapiens) (UniProt Q13627); conditions: at 1 µM
[4] = target: Dual specificity tyrosine-phosphorylation-regulated kinase 1B (Homo sapiens) (UniProt Q9Y463); conditions: at 0.1 µM
Dual specificity tyrosine-phosphorylation-regulated kinase 1B (Homo sapiens), sequence (Q9Y463 whole entry, looked up): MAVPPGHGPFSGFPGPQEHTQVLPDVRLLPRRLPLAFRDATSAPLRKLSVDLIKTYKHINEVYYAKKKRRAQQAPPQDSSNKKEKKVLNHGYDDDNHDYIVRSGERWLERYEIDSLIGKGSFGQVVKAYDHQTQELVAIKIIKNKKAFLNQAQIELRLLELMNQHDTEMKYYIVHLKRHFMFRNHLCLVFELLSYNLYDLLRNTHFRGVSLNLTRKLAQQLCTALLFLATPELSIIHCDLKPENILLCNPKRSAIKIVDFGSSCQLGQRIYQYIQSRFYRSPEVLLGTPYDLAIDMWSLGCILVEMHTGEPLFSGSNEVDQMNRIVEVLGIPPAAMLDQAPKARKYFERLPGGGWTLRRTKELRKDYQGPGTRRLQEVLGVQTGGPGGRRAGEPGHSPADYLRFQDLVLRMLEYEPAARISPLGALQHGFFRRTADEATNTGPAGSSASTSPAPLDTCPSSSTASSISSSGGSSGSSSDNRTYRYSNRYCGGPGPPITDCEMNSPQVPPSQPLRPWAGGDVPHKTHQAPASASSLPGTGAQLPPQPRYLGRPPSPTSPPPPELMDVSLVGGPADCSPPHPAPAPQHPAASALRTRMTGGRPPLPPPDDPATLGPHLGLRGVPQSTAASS

[5] = target: Dual specificity tyrosine-phosphorylation-regulated kinase 1B (Homo sapiens) (UniProt Q9Y463); conditions: at 1 µM
[6] = target: T1, Dual specificity tyrosine-phosphorylation-regulated kinase 2 (Homo sapiens) (UniProt Q92630); conditions: at 0.1 µM
T1 sequence (whole entry): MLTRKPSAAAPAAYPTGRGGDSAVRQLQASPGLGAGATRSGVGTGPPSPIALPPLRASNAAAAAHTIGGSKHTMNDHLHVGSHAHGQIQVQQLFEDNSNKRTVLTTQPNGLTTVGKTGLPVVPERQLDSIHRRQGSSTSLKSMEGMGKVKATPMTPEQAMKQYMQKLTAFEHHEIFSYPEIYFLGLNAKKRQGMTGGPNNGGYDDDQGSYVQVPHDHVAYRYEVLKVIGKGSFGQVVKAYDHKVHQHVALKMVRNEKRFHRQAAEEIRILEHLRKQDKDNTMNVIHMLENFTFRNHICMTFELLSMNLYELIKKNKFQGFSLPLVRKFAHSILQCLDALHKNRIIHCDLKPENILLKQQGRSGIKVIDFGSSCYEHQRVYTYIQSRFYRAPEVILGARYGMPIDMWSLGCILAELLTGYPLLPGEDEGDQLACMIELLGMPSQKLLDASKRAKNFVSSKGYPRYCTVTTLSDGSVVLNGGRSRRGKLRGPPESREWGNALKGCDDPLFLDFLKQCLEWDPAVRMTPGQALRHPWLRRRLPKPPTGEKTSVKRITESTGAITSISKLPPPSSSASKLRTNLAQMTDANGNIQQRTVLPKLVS

[7] = target: T1, Dual specificity tyrosine-phosphorylation-regulated kinase 2 (Homo sapiens); conditions: at 1 µM
[8] = target: Glycogen synthase kinase-3 alpha (Homo sapiens) (UniProt P49840); conditions: at 0.1 µM
Glycogen synthase kinase-3 alpha (Homo sapiens), sequence (P49840 2-483 limits assumed): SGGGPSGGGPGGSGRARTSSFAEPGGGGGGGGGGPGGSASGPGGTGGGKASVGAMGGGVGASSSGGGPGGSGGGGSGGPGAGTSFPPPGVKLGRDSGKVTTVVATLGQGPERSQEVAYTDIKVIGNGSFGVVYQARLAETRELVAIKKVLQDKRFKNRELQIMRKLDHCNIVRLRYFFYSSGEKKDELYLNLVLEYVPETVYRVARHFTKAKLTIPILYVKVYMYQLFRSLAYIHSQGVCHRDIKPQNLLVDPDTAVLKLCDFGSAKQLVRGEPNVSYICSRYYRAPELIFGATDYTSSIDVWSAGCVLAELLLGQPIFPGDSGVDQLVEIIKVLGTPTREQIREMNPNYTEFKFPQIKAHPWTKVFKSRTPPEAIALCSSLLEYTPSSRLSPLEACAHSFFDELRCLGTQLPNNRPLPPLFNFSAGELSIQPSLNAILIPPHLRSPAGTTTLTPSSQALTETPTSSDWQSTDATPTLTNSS

[9] = target: Glycogen synthase kinase-3 alpha (Homo sapiens) (UniProt P49840); conditions: at 1 µM
[10] = target: Glycogen synthase kinase-3 beta (Homo sapiens) (UniProt P49841); conditions: at 0.1 µM
Glycogen synthase kinase-3 beta (Homo sapiens), sequence (P49841 whole entry, looked up): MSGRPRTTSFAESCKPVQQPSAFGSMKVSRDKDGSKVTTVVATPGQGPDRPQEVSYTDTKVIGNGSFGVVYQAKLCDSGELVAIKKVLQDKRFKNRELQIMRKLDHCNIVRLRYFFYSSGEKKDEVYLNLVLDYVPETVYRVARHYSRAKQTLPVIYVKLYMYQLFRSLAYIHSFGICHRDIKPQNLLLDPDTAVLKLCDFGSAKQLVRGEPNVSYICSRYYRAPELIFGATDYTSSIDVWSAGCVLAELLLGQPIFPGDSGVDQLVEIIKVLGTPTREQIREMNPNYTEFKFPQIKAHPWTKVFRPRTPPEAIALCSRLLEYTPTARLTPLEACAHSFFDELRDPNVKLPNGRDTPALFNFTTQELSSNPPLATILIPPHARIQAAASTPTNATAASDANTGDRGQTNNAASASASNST

[11] = target: Glycogen synthase kinase-3 beta (Homo sapiens) (UniProt P49841); conditions: at 1 µM
[12] = target: Homeodomain-interacting protein kinase 1 (Homo sapiens) (UniProt Q86Z02); conditions: at 0.1 µM
Homeodomain-interacting protein kinase 1 (Homo sapiens), sequence (Q86Z02 whole entry, looked up): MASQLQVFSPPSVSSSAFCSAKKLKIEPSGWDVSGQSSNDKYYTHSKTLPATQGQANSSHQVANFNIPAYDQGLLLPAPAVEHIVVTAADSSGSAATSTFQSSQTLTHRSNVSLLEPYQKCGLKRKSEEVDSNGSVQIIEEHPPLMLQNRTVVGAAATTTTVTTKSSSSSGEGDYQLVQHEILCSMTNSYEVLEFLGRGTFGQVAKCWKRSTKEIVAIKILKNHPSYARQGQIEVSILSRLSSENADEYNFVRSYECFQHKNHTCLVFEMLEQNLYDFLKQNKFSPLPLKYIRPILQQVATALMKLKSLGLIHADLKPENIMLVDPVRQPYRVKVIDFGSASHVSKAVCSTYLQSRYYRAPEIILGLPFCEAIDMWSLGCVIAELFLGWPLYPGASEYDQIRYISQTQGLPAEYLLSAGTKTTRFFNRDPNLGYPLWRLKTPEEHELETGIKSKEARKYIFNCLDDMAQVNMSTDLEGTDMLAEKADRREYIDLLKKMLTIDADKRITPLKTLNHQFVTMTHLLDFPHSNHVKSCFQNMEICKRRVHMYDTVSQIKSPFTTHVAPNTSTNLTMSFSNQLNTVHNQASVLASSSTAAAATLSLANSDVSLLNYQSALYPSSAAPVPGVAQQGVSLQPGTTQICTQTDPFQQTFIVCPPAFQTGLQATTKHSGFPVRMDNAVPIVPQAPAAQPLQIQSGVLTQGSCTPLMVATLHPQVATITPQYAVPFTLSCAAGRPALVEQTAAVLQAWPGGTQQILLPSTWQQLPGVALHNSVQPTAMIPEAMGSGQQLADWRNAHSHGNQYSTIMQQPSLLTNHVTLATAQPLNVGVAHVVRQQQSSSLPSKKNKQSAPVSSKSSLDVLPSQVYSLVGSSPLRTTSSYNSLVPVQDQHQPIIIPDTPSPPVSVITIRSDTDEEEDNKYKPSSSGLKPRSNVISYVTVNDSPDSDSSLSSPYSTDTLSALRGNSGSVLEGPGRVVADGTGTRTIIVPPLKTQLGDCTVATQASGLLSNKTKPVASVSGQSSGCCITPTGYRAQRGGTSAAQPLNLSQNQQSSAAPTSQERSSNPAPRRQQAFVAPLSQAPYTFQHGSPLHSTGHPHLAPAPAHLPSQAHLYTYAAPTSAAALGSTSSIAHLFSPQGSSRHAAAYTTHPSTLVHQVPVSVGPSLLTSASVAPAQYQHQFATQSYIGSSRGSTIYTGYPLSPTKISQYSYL

[13] = target: Homeodomain-interacting protein kinase 1 (Homo sapiens) (UniProt Q86Z02); conditions: at 1 µM
[14] = target: T2, Homeodomain-interacting protein kinase 4 (Homo sapiens) (UniProt Q8NE63); conditions: at 0.1 µM
T2 sequence (whole entry): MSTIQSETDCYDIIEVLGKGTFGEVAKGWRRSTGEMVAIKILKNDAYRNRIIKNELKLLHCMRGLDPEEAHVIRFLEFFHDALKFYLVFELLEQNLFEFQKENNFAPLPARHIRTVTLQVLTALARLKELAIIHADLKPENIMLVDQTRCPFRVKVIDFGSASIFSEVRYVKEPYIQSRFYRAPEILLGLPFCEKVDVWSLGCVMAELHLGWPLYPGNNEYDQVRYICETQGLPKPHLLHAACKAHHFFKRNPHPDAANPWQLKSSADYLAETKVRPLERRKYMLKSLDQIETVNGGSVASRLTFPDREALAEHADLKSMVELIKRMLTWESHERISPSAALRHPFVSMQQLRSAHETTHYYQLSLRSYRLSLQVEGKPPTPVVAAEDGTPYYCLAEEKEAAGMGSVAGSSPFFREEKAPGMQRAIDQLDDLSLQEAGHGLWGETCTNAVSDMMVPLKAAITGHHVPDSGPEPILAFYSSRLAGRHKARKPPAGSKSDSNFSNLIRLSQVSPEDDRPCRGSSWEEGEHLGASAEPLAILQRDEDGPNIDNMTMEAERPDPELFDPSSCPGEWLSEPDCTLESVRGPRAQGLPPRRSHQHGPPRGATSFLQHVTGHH

[15] = target: T2, Homeodomain-interacting protein kinase 4 (Homo sapiens); conditions: at 1 µM
[16] = target: Mitogen-activated protein kinase 9 (Homo sapiens) (UniProt P45984); conditions: at 0.1 µM
Mitogen-activated protein kinase 9 (Homo sapiens), sequence (P45984 whole entry, looked up): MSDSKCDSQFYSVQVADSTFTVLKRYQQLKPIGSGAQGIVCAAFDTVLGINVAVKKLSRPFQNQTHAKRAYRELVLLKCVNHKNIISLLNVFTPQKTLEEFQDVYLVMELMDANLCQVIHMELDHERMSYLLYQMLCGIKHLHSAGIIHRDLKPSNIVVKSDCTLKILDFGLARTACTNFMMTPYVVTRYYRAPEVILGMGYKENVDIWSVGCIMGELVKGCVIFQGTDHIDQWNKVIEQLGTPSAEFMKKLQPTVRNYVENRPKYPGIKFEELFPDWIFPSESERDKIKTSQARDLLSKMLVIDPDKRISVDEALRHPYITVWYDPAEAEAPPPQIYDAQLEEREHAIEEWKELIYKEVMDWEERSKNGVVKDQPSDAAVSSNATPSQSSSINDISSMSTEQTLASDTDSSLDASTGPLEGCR

[17] = target: Mitogen-activated protein kinase 9 (Homo sapiens) (UniProt P45984); conditions: at 1 µM
[18] = target: Mitogen-activated protein kinase 1 (Homo sapiens) (UniProt P28482); conditions: at 0.1 µM
Mitogen-activated protein kinase 1 (Homo sapiens), sequence (P28482 whole entry): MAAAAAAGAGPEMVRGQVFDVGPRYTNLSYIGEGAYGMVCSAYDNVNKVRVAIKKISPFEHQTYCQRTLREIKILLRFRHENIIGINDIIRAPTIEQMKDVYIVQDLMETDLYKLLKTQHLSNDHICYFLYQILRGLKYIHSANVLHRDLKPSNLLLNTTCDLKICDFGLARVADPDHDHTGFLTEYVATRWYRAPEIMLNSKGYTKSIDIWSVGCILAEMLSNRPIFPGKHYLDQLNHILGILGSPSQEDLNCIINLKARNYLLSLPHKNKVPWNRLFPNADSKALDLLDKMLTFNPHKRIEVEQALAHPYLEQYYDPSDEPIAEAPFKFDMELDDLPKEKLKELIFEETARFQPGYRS

[19] = target: Mitogen-activated protein kinase 1 (Homo sapiens) (UniProt P28482); conditions: at 1 µM
[20] = target: Mitogen-activated protein kinase 3 (Homo sapiens) (UniProt P27361); conditions: at 0.1 µM;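 note: each value is a mean inhibition figure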
Mitogen-activated protein kinase 3 (Homo sapiens), sequence (P27361 whole entry): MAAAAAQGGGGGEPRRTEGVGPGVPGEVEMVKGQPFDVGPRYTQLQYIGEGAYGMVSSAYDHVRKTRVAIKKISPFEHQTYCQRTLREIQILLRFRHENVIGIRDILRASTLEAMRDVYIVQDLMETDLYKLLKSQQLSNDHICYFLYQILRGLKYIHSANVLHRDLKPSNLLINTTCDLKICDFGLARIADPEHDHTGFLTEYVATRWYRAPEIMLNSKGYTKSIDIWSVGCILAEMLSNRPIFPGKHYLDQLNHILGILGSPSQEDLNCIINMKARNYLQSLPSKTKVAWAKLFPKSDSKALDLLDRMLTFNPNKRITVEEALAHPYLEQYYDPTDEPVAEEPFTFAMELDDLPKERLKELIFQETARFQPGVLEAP

Dual specificity protein kinase CLK3 (Homo sapiens), sequence (P49761 whole entry, looked up): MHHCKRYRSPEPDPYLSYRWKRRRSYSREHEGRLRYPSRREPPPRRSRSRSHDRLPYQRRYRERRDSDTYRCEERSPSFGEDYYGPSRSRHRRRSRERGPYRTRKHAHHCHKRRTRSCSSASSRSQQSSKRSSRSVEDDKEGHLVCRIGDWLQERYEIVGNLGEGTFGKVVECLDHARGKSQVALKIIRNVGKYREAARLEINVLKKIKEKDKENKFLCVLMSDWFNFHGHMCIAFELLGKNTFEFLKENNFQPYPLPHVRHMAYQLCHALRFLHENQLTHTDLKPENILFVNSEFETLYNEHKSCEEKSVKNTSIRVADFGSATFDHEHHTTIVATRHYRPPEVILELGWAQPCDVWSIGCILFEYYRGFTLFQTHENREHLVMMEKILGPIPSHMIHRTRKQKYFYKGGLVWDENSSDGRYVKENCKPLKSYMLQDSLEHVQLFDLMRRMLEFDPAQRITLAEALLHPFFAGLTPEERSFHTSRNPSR

Row | Structure (SMILES) | inhibition [1] [%] | inhibition [2] [%] | inhibition [3] [%] | inhibition [4] [%] | inhibition [5] [%] | inhibition [6] [%] | inhibition [7] [%] | inhibition [8] [%] | inhibition [9] [%] | inhibition [10] [%] | inhibition [11] [%] | inhibition [12] [%] | inhibition [13] [%] | inhibition [14] [%] | inhibition [15] [%] | inhibition [16] [%] | inhibition [17] [%] | inhibition [18] [%] | inhibition [19] [%] | inhibition [20] [%]
1 | Cc1nc(-c2ccccc2)n2nc(NCCCN3CCOCC3)ncc12 | 1.74 | 1.71 | 19 | 1.12 | 7.26 | 1.55 | 5.9 | 5.02 | 13.1 | 4.78 | 18.5 | 0.72 | 13.3 | 1.88 | 14.4 | 1.8 | 5.36 | 3.31 | 6.13 | 4.27
2 | O=C(Nc1ccc(Oc2ccc3[nH]c(NC(=O)c4ccco4)nc3c2)cc1)Nc1cc(C(F)(F)F)ccc1F | -2.83 | -3.75 | -1.33 | -3.67 | -1.57 | 0.62 | 0.74 | -1.87 | 2.71 | -2.51 | 1.83 | -4.45 | -2.14 | 13.6 | 66.3 | 0.08 | 2.67 | 0.81 | 0.8 | 1.59
3 | NC(=O)c1cccc(Nc2nccc(Nc3cccc(F)c3)n2)c1 | 2.19 | 0.47 | 0.26 | 0.64 | -0.2 | 1.36 | 1.82 | 3.82 | 21 | 2.25 | 15.8 | -3.17 | 5.3 | 0.35 | 8.46 | 0.09 | 8.39 | 0.99 | 2.19 | -0.06
4 | Cc1ccc2c(c1)/C(=N/Nc1ccc(S(N)(=O)=O)cc1)C(=O)N2 | -0.91 | -1.04 | 2.94 | -1.01 | 1.94 | 0.43 | -0.62 | 4.1 | 31.3 | 1.9 | 23.7 | -4.8 | 0 | -2.11 | -0.65 | 2.38 | 1.49 | -0.67 | 2.7 | 2.34
5 | Cc1ccc(Nc2ccnc(Nc3cccc(C(N)=O)c3)n2)cc1O | 3.09 | 2.45 | 26.5 | -1.03 | 11.8 | 2.25 | 7.18 | 0.67 | 14.9 | 0.74 | 17.4 | -4.04 | 0.47 | 2.33 | 10.8 | 3.91 | 14.6 | 4.59 | 4.19 | 3.66
6 | COC(=O)c1ccc2c(c1)C(=Cc1cc(Br)c(O)c(Br)c1)C(=O)N2 | 7.3 | 14.2 | 61.9 | 9.22 | 53.5 | 5.68 | 18.8 | 9.38 | 42.9 | 9.77 | 44.2 | 10.2 | 60.8 | 4.27 | 35 | 4.88 | 11 | 3.12 | 6.19 | 4.78
7 | NC(=O)c1sc(-n2cnc3ccccc32)cc1OCc1ccccc1Br | 0.92 | 2.9 | 4.57 | 0.66 | 2.25 | 3.45 | 5.8 | 5.13 | 11.9 | 4.55 | 11.8 | -1.6 | 7.12 | 0.95 | 7.54 | 4.13 | 6 | 3.31 | 5.56 | 1.19
8 | CC(C)c1ccc(Nc2nccc(-c3cnn4ncccc34)n2)cc1 | 14 | 40.6 | 81.2 | 43.4 | 82.1 | 2.73 | 14 | 35.6 | 76 | 31.3 | 75.4 | 57.9 | 87.8 | 11.2 | 50.6 | 5.25 | 27 | 3.14 | 9.29 | 0.92
9 | Cc1ccc2c(-c3ccnc(Nc4ccc5c(c4)OCCO5)n3)c(-c3ccc(C(F)(F)F)cc3)nn2n1 | 0.07 | 0.1 | 2 | -0.58 | 1.39 | -0.27 | -1.15 | 5.44 | 10.5 | 4.65 | 10.2 | -4.36 | 0.03 | -0.51 | -0.85 | -0.33 | 4.2 | 1.99 | 2.01 | 2.57
10 | CCn1c(-c2nonc2N)nc2c(C#CC(C)(C)O)nc(OCCNC)cc21 | 0.43 | 2.71 | 2.94 | -0.33 | -0.29 | 5.86 | 5.26 | 11.6 | 49.9 | 8.59 | 46.8 | -1.59 | 7.86 | 0.33 | 1.92 | 3.85 | 2.84 | 5.46 | 5.18 | 3.73
11 | C[C@@H](Oc1cc(-n2cnc3ccc(OCC4CCN(C)CC4)cc32)sc1C(N)=O)c1ccccc1C(F)(F)F | 3.73 | -2.42 | 2.47 | 0.26 | 2.2 | -2.57 | -2.94 | -0.56 | 2.65 | -0.31 | 2.74 | -3.51 | 9.66 | 4.86 | 32.3 | -0.81 | -1.11 | 0.24 | 0.02 | -1.53
12 | Cc1cc(Cl)cc2c1NC(=O)C2=NNc1ccc(S(N)(=O)=O)cc1 | 0.83 | 1.45 | 2.28 | -0.62 | 1.24 | 0.8 | 2.04 | 2.99 | 6.57 | 1.19 | 5.76 | 1.47 | 1.67 | 0.61 | 2.42 | -0.14 | 2.41 | 4.09 | 2.74 | 2.98
13 | COc1ccc2ncnc(Nc3ccc(OCc4ccccc4)cc3)c2c1 | 1.64 | 1.05 | 3.73 | -0.87 | 1.35 | 1.27 | 2.65 | 1.55 | 4.44 | 1.06 | 0.7 | 0.26 | 3.41 | 0.67 | 1.18 | 3.85 | 2.97 | 2.37 | 2.37 | 4.06
14 | c1ccc(Cc2nc3ccc(Nc4ncnc5ccccc45)cc3[nH]2)cc1 | 5.49 | 6.02 | 9.77 | 5.37 | 8.13 | 1.99 | 3.84 | 5.62 | 9.56 | 5.99 | 7.73 | 6.99 | 9.6 | 4.87 | 9.82 | 1.51 | 3.95 | 3.59 | 3.76 | 2.28
